# Reference: PubChem BioAssay (NCATS)
# Results filed as inconclusive are left out. A call without a number means that no potency is given here. Activity calls are given as the source filed them. The call rests on the fitted dose curve; in most records, active means well fitted inhibition curve with a large enough effect; inconclusive means small, poorly fitted or top-dose-only effect; inactive means flat fitted curve, though single readings scatter.
# Test system: CP203
# Assay: qHTS profiling for inhibitors of Plasmodium falciparum proliferation (AID 504749); further: nearly all actives have a fitted effect of over 60% in size
# Conditions: P. falciparum in erythrocytes, SYBR Green DNA, 72 h; series mostly up to 28.7 µM
# Description: NIH National Institute of Allergy and Infectious Diseases [NIAID] NIH Chemical Genomics Center [NCGC] MLPCN Grant: None Assay Provider: Xinzhuan Su, NIAID NCGC Assay Overview: Plasmodium falciparum is a virulent malarial parasite that kills 1-2 million people worldwide each year. Transmitted by mosquitoes, the sporozoite form of the parasite enters the blood stream to infect hepatocytes, where they become merozoites that infect red blood cells (erythrocytes). Within erythrocytes, merozoites begin a […] cycle of growth and division, after which the parasite is released to infect new red blood cells. Gametocytes, which form within erythrocytes as well, circulate in the bloodstream and are ingested by the mosquito, thereby completing the life cycle. To profile malarial isolates for differential chemical responses and to identify inhibitors of malarial growth, an assay that measures P. falciparum growth and replication within erythrocytes was employed. This assay uses a DNA binding fluorescent dye (SYBR Green) to detect parasite DNA following cell lysis. Because mature erythrocytes lack DNA, only Plasmodium-derived DNA is detected.
# NCGC Assay Protocol Summary: The SYBR Green viability assay was adapted from a method described previously (Plouffe et al., 2008). For screening 3 ul culture medium was dispensed into 1536 well black clear bottom plates (Aurora Biotechnologies) using a Multidrop Combi (Thermo Fisher Scientific Inc.), 23 nL compounds in DMSO were added by a pin tool (Kalypsys), and 5 ul of erythrocytes infected with P. falciparum (0.3% parasitemia, 2.5% hematocrit final concentration) were added. The plates were incubated at 37 C in a humidified incubator in 5% CO2 for 72 h, and 2 ul lysis buffer (20 mM Tris HCl, 10 mM EDTA, 0.16% saponin, 1.6% triton X, 10X SYBR Green I supplied as 10,000X […] by Invitrogen) was added to each well. The plates were mixed for 25 sec with gentle shaking and incubated overnight at room temperature in the dark. The following morning, fluorescence intensity at 485(14) nm excitation and 535(25) nm emission wavelengths was measured on an EnVision (Perkin Elmer) plate reader. Plate reads were normalized relative to the control inhibitor (0.29 uM artemisinin) and vehicle (DMSO) wells present on each plate and then corrected by an algorithm using vehicle-only control plates at the beginning and end of the compound plate stack.
# Potency means the concentration at half of the fitted maximal effect.
row,Compound,Potency
1,N#Cc1c(N(CC(=O)O)CC(=O)O)sc(C(=O)O)c1CC(=O)O,inactive
2,CS(=O)(=O)c1ccc(C2=C(c3ccccc3)C(=O)OC2)cc1,inactive
3,COc1ccnc(CS(=O)c2nc3ccc(OC(F)F)cc3[nH]2)c1OC (centres undefined),inactive
4,NS(=O)(=O)c1cc(Cl)c(Cl)c(S(N)(=O)=O)c1,inactive
5,Clc1ccc(COC(Cn2ccnc2)c2ccc(Cl)cc2Cl)c(Cl)c1 (centres undefined),5.1 µM (active)
6,C=C1c2cccc(O)c2C(O)=C2C(=O)[C@@]3(O)C(O)=C(C(N)=O)C(=O)[C@@H](N(C)C)[C@@H]3[C@@H](O)[C@H]12,inactive
7,COc1cc2c(cc1OC)CC(=O)N(CCCN(C)C[C@H]1Cc3cc(OC)c(OC)cc31)CC2,inactive
8,N#CC(c1ccc(Cl)cc1)c1c(Cl)cc(-n2ncc(=O)[nH]c2=O)cc1Cl (centres undefined),inactive
9,Cc1cc2nc3c(=O)[nH]c(=O)nc-3n(CC(O)C(O)C(O)CO)c2cc1C (centres undefined),inactive
10,CN1CC(=O)N2C(Cc3c([nH]c4ccccc34)[C@H]2c2ccc3c(c2)OCO3)C1=O (some centres undefined),inactive
11,CC(C)CN(C[C@@H](O)[C@H](Cc1ccccc1)NC(=O)O[C@H]1CO[C@H]2OCC[C@H]21)S(=O)(=O)c1ccc(N)cc1,inactive
12,COc1c(C)c2c(c(O)c1CC=C(C)CCC(=O)OCCN1CCOCC1)C(=O)OC2,6.01 µM (active)
13,O=C(O)c1nc(=O)[nH]c(=O)[nH]1,inactive
14,O=C1C(CCC(O)c2ccc(F)cc2)C(c2ccc(O)cc2)N1c1ccc(F)cc1 (centres undefined),inactive
